# A selection follows.
# aSyn 5UTR act: Activators working through SNCA 5'UTR binding (MLPCN) | activity score, % (tested at 7.5 µM), hits read low | 7.1% of 300,000 active | AID 1814 | alpha-synuclein 5'UTR reporter, activators screen; in the data active = activity score below about -60%
# Numbers without * were called inactive.
SMILES,aSyn 5UTR act
Cc1sc2nc3ccc(N4CCCCC4)nn3c(=O)c2c1C,-181*
O=C(CCCC(=O)N1CCN(c2ccccc2F)CC1)c1ccccc1,-76*
Nc1cccc(-c2nc3ccccc3s2)c1,-67*
CCOC(=O)Cc1ccc(NC(=O)c2ccc(C(C)(C)C)cc2)cc1,104
CCN(CC)S(=O)(=O)c1ccc(NC(=O)c2ccccn2)cc1,-120*
COc1ccc(-n2ncc3c(Nc4cccc(C)c4)ncnc32)cc1,-202*
Cc1ccccc1NC(=O)Nc1ccc2c(c1)CCC2,-141*
Clc1ccccc1/C=C/c1nc(-c2ccccn2)no1,104
COc1cccc(C(=O)O/N=C(\N)c2ccccn2)c1OC,-74*
NC(=S)Cc1nc(-c2ccc(Cl)cc2)cs1,-104*
CCN1Cc2c(/C=C/c3ccccc3)nc3ccc(OC)cc3c2N(c2cccc(Cl)c2)C1,-66*
O=C(Nc1ccc(Cl)c(Cl)c1)Nc1ccccn1,-178*
COc1ccccc1-c1cc(C(=O)N2CCOCC2)no1,-125*
CC1CC1C(=O)Nc1nc(-c2cccs2)c(-c2cccs2)s1 (stereo unspecified),-71*
CC(C)C(=O)Nc1ccc(C(=O)c2ccccc2)cc1,-88*
Cc1ccc(NC(=O)Nc2ccc3c(c2)nnn3C)cc1C,-66*
CN(C)/C=C1\N=C(c2ccc(Cl)cc2Cl)OC1=O,-149*
CC(C)(C)C(=O)NC(=S)NCCc1ccccc1,-92*
Cc1cccc2sc(NNC(=O)c3ccc(S(=O)(=O)N4CC(C)CC(C)C4)cc3)nc12 (stereo unspecified),81
C#CCN1C(=O)S/C(=C\c2ccc(-c3ccc(Cl)c(C(=O)O)c3)o2)C1=O,-93*
O=C(COc1ncnc2ccccc12)c1ccc(Cl)cc1,-204*
COc1ccc(-c2csc(NC(=O)c3ccco3)n2)cc1,-241*
Cc1ccc(C(=O)NCCc2c[nH]c3ccccc23)c(C)c1,-104*
Cn1c2ccc(Br)cc2c2nnc(SCC(=O)O)nc21,62
CN(C)C(=O)c1cc(C(=O)c2ccc(F)cc2Cl)c[nH]1,-93*
SMILES,aSyn 5UTR act
CCOC(=O)C1=C(N)n2c(s/c(=C/c3ccco3)c2=O)=C(C(=O)OC)C1c1ccco1 (stereo unspecified),-66*
Clc1cccc(CSc2ncn(-c3ccccc3)n2)c1,-67*
COc1cc(/C=N/NC(=O)c2cccc(C)c2)ccc1OCC(=O)Nc1ccccc1,-128*
O=C(Nc1ccccc1)Nc1nnc(-c2ccccc2)o1,-63*
COc1ccc(C2=Nn3c(nnc3-c3ccccc3)SC2)cc1OC,59
CCOc1ccccc1C(=O)Nc1ccsc1C(=O)OC,65
CCc1ccc(/C=C\C(=O)N2CCCC2)cc1,-78*
COc1ccc(/C=C/C(=O)OCC(=O)c2ccc3c(c2)NC(=O)CO3)c(OC)c1,42
COc1ccc(NC(=O)N2CCCCCC2)cc1,-77*
CCOC(=O)C(=Cc1ccc(Br)cc1)C(=O)OCC,-121*
CN(C)S(=O)(=O)N1CCC(Oc2ccc(C(=O)NC3Cc4ccccc4C3)cc2)CC1,-65*
COCCNC(=O)C(=O)Nc1ccc(Br)cc1,-103*
C=CCNC(=O)c1ccc(-c2nc(-c3ccccc3)cs2)cc1,-102*
N/C(=N\OC(=O)c1cccc2ccccc12)c1ccccn1,102
O=C(CN1CCCCC1)Nc1nnc(-c2ccccc2)s1,-77*
Cc1ccc(NC(=O)Cn2nnc3ccccc32)cc1,-176*
CCOc1ccc(C(Nc2cccnc2)c2cc(Cl)c3cccnc3c2O)cc1 (stereo unspecified),67
CC1CCC(=O)N(CCSc2ccccc2)CC1 (stereo unspecified),-116*
O=C(c1ccccc1)c1cnc(Nc2ccccc2Cl)s1,-96*
CSc1nc2c(cnn2-c2ccccc2)c(=O)n1N,-92*
O=C(Nc1ccccn1)C(=O)Nc1ccccn1,-95*
Cc1c(OCC(=O)C(C)(C)C)ccc2c3c(c(=O)oc12)CCCC3,-97*
CCCCNC(=O)CCC(=O)Nc1ccc2nc(N3CCCCC3)cc(C)c2c1,-141*
Fc1ccc2c(c1)/C(=N/Nc1ccccn1)CCS2,-72*
Cc1cc(Cl)c2oc(C(=O)NCCC3CCCCO3)c(C)c2c1 (stereo unspecified),-63*
SMILES,aSyn 5UTR act
CC(=O)c1c(C)[nH]c(C(=O)CSc2ccc(F)cc2)c1C,-182*
CC(=O)c1ccc(NC(=O)CCc2c(C)nc3ncnn3c2C)cc1,-69*
O=c1c(Cl)nc2cc(Cl)ccc2n1CCNc1ncc(C(F)(F)F)cc1Cl,110
C=CCN(CC=C)C(=O)C1CCN(Cc2ccc(OCc3ccccc3)cc2)CC1,-97*
Cc1ccc(N/C=C(/C#N)c2ccsc2)cc1C,-172*
O=C(NC(=S)Nc1ccccc1)c1ccc(Br)o1,-287*
CC(=O)N1N=C(c2ccccc2)CC1c1cn(C)c2ccccc12 (stereo unspecified),-117*

# Screening data deposited in PubChem by Broad Institute.
